Measured values taken from PubChem BioAssay (NCATS).
Records with an inconclusive call do not appear. Active and inactive are the calls of the source. Unless noted, calls follow the shape of the full dose curve.

What was measured:
[1] = qHTS for Inhibitors of the Functional Ribonucleoprotein Complex (vRNP) of Lassa (LASV) Arenavirus: LASV Primary Screen - GLuc reporter signal (AID 1347082; calls by dose curve; tested in HEK293 reporter line; also: nearly all actives have a fitted effect of over 60% in size; as to activity change, negative = inhibition: series mostly up to about 57 µM)
[2] = qHTS for Inhibitors of the Functional Ribonucleoprotein Complex (vRNP) of Lassa (LASV) Arenavirus: Viability assay - alamar blue signal for LASV Primary Screen (AID 1347083; calls by dose curve; tested in HEK293 reporter line; also: nearly all actives have a fitted effect of over 80% in size; as to activity change, negative = reduced viability: series mostly up to about 57 µM)
[3] = qHTS for Inhibitors of the Functional Ribonucleoprotein Complex (vRNP) of Lymphocytic Choriomeningitis Arenaviruses (LCMV): Viability assay - alamar blue signal for LCMV Primary Screen (AID 1347085; calls by dose curve; tested in HEK293 reporter line; also: nearly all actives have a fitted effect of over 80% in size; as to activity change, negative = lower viability: series mostly up to about 57 µM)
[4] = target: Nucleoprotein (Lymphocytic choriomeningitis virus (strain Armstrong)) (UniProt P09992); test: qHTS for Inhibitors of the Functional Ribonucleoprotein Complex (vRNP) of Lymphocytic Choriomeningitis Arenaviruses (LCMV): LCMV Primary Screen - GLuc reporter signal (AID 1347086); also: nearly all actives have a fitted effect of over 70% in size; as to activity change, negative = inhibition: series mostly up to about 57 µM
% is scaled to controls: 0 for no effect and ±100 for the full control effect; potency is read from the fitted curve at half-maximal effect.

Sequence of Nucleoprotein (Lymphocytic choriomeningitis virus (strain Armstrong)) (P09992 whole entry, looked up): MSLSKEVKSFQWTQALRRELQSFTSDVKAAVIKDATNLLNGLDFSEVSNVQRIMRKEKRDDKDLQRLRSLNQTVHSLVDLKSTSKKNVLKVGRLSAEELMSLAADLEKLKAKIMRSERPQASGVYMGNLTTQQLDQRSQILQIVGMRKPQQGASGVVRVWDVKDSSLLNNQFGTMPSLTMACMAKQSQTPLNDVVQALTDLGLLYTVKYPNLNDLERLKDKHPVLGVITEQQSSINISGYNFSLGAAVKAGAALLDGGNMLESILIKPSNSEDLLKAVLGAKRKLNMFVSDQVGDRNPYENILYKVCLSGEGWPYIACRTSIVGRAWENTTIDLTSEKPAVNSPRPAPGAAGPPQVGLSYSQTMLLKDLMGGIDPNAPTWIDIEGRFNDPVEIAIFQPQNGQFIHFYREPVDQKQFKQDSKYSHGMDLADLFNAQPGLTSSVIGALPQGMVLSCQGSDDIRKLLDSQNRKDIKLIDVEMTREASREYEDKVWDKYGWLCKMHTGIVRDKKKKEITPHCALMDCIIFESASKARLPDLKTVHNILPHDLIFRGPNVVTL

OCc1ccccc1O[C@@H]1O[C@H](CO)[C@H](O)[C@H](O)[C@H]1O
inactive: Potency [1] | Potency [2] | Potency [3] | Potency [4]

CC(C)CCCC(C)CCO (stereo not given)
inactive: Potency [1] | Potency [2] | Potency [3] | Potency [4]

C=C/C(=C/C(=O)C[C@H](C)C[C@@H](C)CC[C@H](O)[C@H](C)C(=O)C[C@@H](O)[C@H](C)[C@@H](C)OC(=O)C[C@@H](O)C1=C(C)C(=O)OC1=O)CC
inactive: activity change, negative = inhibition [1] -47.1% [at 11.5 µM] | activity change, negative = reduced viability [2] -113% [at 11.5 µM] | activity change, negative = lower viability [3] -114% [at 11.5 µM] | activity change, negative = inhibition [4] -83.6% [at 11.5 µM]

CC(C)(O)C1CC[C@@](C)([C@@H]2CC[C@]3(C)[C@H]2[C@H](O)CC2[C@@]4(C)CCC(O)C(C)(C)C4C(OC4OC(CO)C(O)C(O)C4O[C@@H]4OCC(O)C(O)C4O)C[C@]23C)O1 (stereo not given in full)
inactive: Potency [1] | Potency [2] | Potency [3] | Potency [4]

C=C1C(=O)OC2C=C(CO)CCC=C(CO)CC(OC(=O)C(C)C)C12 (stereo not given)
inactive: Potency [1] | Potency [2] | Potency [3] | Potency [4]

CC(=O)O[C@H]1C(=O)[C@@]2(C)C([C@H](OC(=O)c3ccccc3)[C@]3(O)C[C@H](OC(=O)[C@H](O)[C@@H](NC(=O)c4ccccc4)c4ccccc4)C(C)=C1C3(C)C)[C@]1(OC(C)=O)CO[C@@H]1C[C@H]2O (stereo not given in full)
inactive: Potency [1] | Potency [2] | Potency [3] | Potency [4]

Oc1cc(O)cc(C=Cc2ccc(O)c(O)c2)c1
inactive: Potency [1] | Potency [2] | Potency [3] | Potency [4]

CC1(C)C=Cc2c(c3ccccc3[nH]c2=O)O1
inactive: Potency [1] | Potency [2] | Potency [3] | Potency [4]

CO[C@H]1C[C@H](O[C@H]2[C@H](C)O[C@@H](O[C@@H]3/C(C)=C/C[C@@H]4C[C@@H](C[C@]5(C=C[C@H](C)[C@@H](C6CCCCC6)O5)O4)OC(=O)[C@@H]4C=C(C)[C@@H](O)[C@H]5OC/C(=C\C=C\[C@@H]3C)[C@]54O)C[C@@H]2OC)O[C@@H](C)[C@@H]1O
inactive: Potency [1] | Potency [2] | Potency [3] | Potency [4]

COc1c(C)c2c(c(O)c1CC=C(C)CCC(=O)O)C(=O)OC2
active: Potency [1] 6.11 µM | Potency [2] 3.85 µM | Potency [3] 13.7 µM | Potency [4] 7.69 µM

COC(=O)Cc1ccccc1
inactive: Potency [1] | Potency [2] | Potency [3] | Potency [4]

C/C=C(/C)C(=O)O[C@@H]1c2c(ccc3ccc(=O)oc23)O[C@@H]1C(C)(C)OC(C)=O
inactive: Potency [1] | Potency [2] | Potency [3] | Potency [4]

O=C1Nc2ccccc2C(=O)N2CCC[C@@H]12
inactive: Potency [1] | Potency [2] | Potency [3] | Potency [4]

CC/C=C\CCOC(C)OCC (stereo not given)
inactive: Potency [1] | Potency [2] | Potency [3] | Potency [4]

CC(=O)C1CCC2C3CCC4=CC(=O)C=CC4(C)C3C(=O)CC12C (stereo not given)
inactive: Potency [1] | Potency [2] | Potency [3] | Potency [4]

CCCCCCCCCCOS(=O)(=O)O
inactive: Potency [1] | Potency [2] | Potency [3] | Potency [4]

CC(=O)Nc1nc(C)c(-c2ccc(Cl)c(S(=O)(=O)NCCO)c2)s1
active: Potency [1] 2.43 µM | Potency [2] 1.37 µM | Potency [3] 0.685 µM | Potency [4] 0.544 µM

CC1=C(/C=C/C(C)=C/C=C/C(C)=C/C=C/C=C(C)/C=C/C=C(\C)C=O)C(C)(C)CCC1
inactive: Potency [1] | Potency [2] | Potency [3] | Potency [4]

CNC(=O)c1ccccc1Sc1ccc2c(C=Cc3ccccn3)n[nH]c2c1
active: Potency [2] 17.2 µM
inactive: Potency [1] | Potency [3] | Potency [4]

COc1cc(OC)c2c(-c3ccccc3)cc(=O)oc2c1
inactive: Potency [1] | Potency [2] | Potency [3] | Potency [4]

O=C(O)COc1ccc(Cl)cc1CO
inactive: Potency [1] | Potency [2] | Potency [3] | Potency [4]

CC(C)(O)[C@@H]1CC(=O)[C@]2(C)[C@H](CC[C@@]3(C)[C@H](c4ccoc4)OC(=O)[C@H]4O[C@]432)[C@@]1(C)/C=C\C(=O)O
inactive: Potency [1] | Potency [2] | Potency [3] | Potency [4]

COc1ccc([C@@H](OC)[C@@]2(Cc3ccc(O)cc3)N=C(N)N(C)C2=O)cc1
inactive: Potency [1] | Potency [2] | Potency [3] | Potency [4]

O=C(O)[C@@H]1Cc2c([nH]c3ccccc23)C2CCC(=O)N21 (stereo not given in full)
inactive: Potency [1] | Potency [2] | Potency [3] | Potency [4]

COc1cc2c(cc1OC)[C@H]1C(=O)c3ccc4c(c3O[C@H]1CO2)C[C@@H](C(C)(C)O)O4
inactive: Potency [1] | Potency [2] | Potency [3] | Potency [4]

O=Cc1cc2ccccc2o1
inactive: Potency [1] | Potency [2] | Potency [3] | Potency [4]

CC1(C)O[C@@H]2C[C@@H]3[C@H]4C[C@@H](F)C5=CC(=O)C=C[C@]5(C)[C@@]4(F)[C@@H](O)C[C@]3(C)[C@]2(C(=O)CO)O1
inactive: Potency [1] | Potency [2] | Potency [3] | Potency [4]

CC1=CCC(C(C)C)=CC1
inactive: Potency [1] | Potency [2] | Potency [3] | Potency [4]

Cc1c(O)cccc1C(=O)N[C@@H](CSc1ccccc1)[C@H](O)CN1C[C@H]2CCCC[C@@H]2C[C@@H]1C(=O)NC(C)(C)C
inactive: Potency [1] | Potency [2] | Potency [3] | Potency [4]

CC1(C)CCC[C@@]2(C)CC=C(C(=O)O)[C@@H]3C[C@]312
inactive: Potency [1] | Potency [2] | Potency [3] | Potency [4]

CCOC(=O)c1ccccc1
inactive: Potency [1] | Potency [2] | Potency [3] | Potency [4]

CC1(C)C[C@@H](O)[C@]2(C)CC[C@]3(C)C(=CCC4[C@@]5(C)CC[C@H](O)[C@](C)(CO)C5CC[C@]43C)[C@@H]2C1 (stereo not given in full)
inactive: Potency [1] | Potency [2] | Potency [3] | Potency [4]

CC(C)=CCC/C(C)=C/COc1c2occc2cc2ccc(=O)oc12
inactive: Potency [1] | Potency [2] | Potency [3] | Potency [4]

CC(C)(O)CC[C@H](OC(=O)c1ccccc1)[C@](C)(O)[C@H]1CC[C@@]2(O)C3=CC(=O)[C@@H]4C[C@@H](O)[C@H](O)C[C@]4(C)C3CC[C@]12C (stereo not given in full)
inactive: Potency [1] | Potency [2] | Potency [3] | Potency [4]

COc1cc(C)cc(C(=O)O)c1C1=C(O)c2cccc(O)c2C(=O)C1=O
inactive: Potency [1] | Potency [2] | Potency [3] | Potency [4]

COc1ccc([C@H]2Cc3cccc(O)c3C(=O)O2)cc1O
inactive: Potency [1] | Potency [2] | Potency [3] | Potency [4]

COC(=O)c1cc(OC)cc(O)c1C(=O)c1c(O)cc(C)cc1O
inactive: Potency [1] | Potency [2] | Potency [3] | Potency [4]

C=C1C(=O)OC2C1C(OC(=O)C(C)=CC)CC(=C)C1C(O)C3OC3(C)C21O (stereo not given)
inactive: Potency [1] | Potency [2] | Potency [3] | Potency [4]

COc1ccc([C@@H]2[C@@H](O)[C@H](O)[C@@H](C)N2C)cc1OC
inactive: Potency [1] | Potency [2] | Potency [3] | Potency [4]

C#CCCCCCCCCCCCc1ccco1
inactive: Potency [1] | Potency [2] | Potency [3] | Potency [4]

OCCC(O)CO (stereo not given)
inactive: Potency [1] | Potency [2] | Potency [3] | Potency [4]

CC=C(C)C(=O)OC1CCN2CC=C(COC(=O)C(O)(C(C)OC)C(C)(C)O)C12 (stereo not given)
inactive: Potency [1] | Potency [2] | Potency [3] | Potency [4]

COc1ccc(CC(=O)c2ccc(OC3OC(CO)C(O)C(O)C3O)cc2O)cc1 (stereo not given)
inactive: Potency [1] | Potency [2] | Potency [3] | Potency [4]

CC(=O)NC(Cc1cnc[nH]1)C(=O)O (stereo not given)
inactive: Potency [1] | Potency [2] | Potency [3] | Potency [4]

CC(C)=CCC/C(C)=C/COc1c2ccoc2cc2oc(=O)ccc12
inactive: Potency [1] | Potency [2] | Potency [3] | Potency [4]

CC1=C[C@H](O)CC(C)(C)[C@H]1/C=C/C(C)=C/C=C/C(C)=C/C=C/C=C(C)/C=C/C=C(C)/C=C/C1=C(C)C[C@@H](O)CC1(C)C
inactive: Potency [1] | Potency [2] | Potency [3] | Potency [4]

Cc1[nH]c(C=C2C(=O)Nc3ccc(S(=O)(=O)N(C)c4cccc(Cl)c4)cc32)c(C)c1C(=O)N1CCN(C)CC1
inactive: Potency [1] | Potency [2] | Potency [3] | Potency [4]

Cn1c(=O)c2[nH]c(=O)[nH]c2n(C)c1=O
inactive: Potency [1] | Potency [2] | Potency [3] | Potency [4]

CC1=CC(C/C(C)=C/COc2ccc3ccc(=O)oc3c2)OC1=O (stereo not given)
inactive: Potency [1] | Potency [2] | Potency [3] | Potency [4]

CC(C)=CC(=O)O[C@@H]1Cc2cc3ccc(=O)oc3cc2OC1(C)C
inactive: Potency [1] | Potency [2] | Potency [3] | Potency [4]

COC(=O)c1cc2c([nH]c3ccccc32)c(C)n1
inactive: Potency [1] | Potency [2] | Potency [3] | Potency [4]

CC1=CCCC(C)(C)C12CCC(C)O2 (stereo not given)
inactive: Potency [1] | Potency [2] | Potency [3] | Potency [4]

CC(=O)OC(C)c1ccccc1 (stereo not given)
inactive: Potency [1] | Potency [2] | Potency [3] | Potency [4]

C=C1C[C@@]23CC4C5[C@@]6(C)C[C@H](O)C[C@@]57C2[C@H](O)[C@@H]1[C@H](O)[C@H]3[C@H]7N4C6
inactive: Potency [1] | Potency [2] | Potency [3] | Potency [4]

CC(=O)c1c(O)cc(O)cc1O
inactive: Potency [1] | Potency [2] | Potency [3] | Potency [4]

CC1(C)CC(=O)CC(C)(C)N1
inactive: Potency [1] | Potency [2] | Potency [3] | Potency [4]

COc1cc2ccc(=O)oc2cc1O
inactive: Potency [1] | Potency [2] | Potency [3] | Potency [4]

CC1=C(C(=O)O)N2C(=O)C(NC(=O)CCCC(=O)O)C2SC1 (stereo not given)
inactive: Potency [1] | Potency [2] | Potency [3] | Potency [4]

CC(C)=CCC1=C(O)[C@](O)(CC=C(C)C)C(=O)C(C(=O)CC(C)C)=C1O
inactive: Potency [1] | Potency [2] | Potency [3] | Potency [4]

NCCC[C@H](N)CC(=O)N[C@H]1CNC(=O)[C@H]([C@H]2C[C@H](O)N=C(N)N2)NC(=O)C(=CNC(N)=O)NC(=O)[C@H](CO)NC(=O)[C@H](CO)NC1=O
inactive: Potency [1] | Potency [2] | Potency [3] | Potency [4]
